In PubChem BioAssay (NCI) one finds growth data, which are given here for 15 compounds.

SMILES strings stand for the structures. The panel holds about 83,000 compounds, 20% with a hit somewhere; the sample as a whole holds those more often.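 Growth was measured after 48 h exposure to one concentration of compound in 96-well plates. Values under 10 count as active.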 A number with no mark means an inactive call. The source made the active and inactive calls.

The assay concerns MDA-MB-468 breast. Briefly: NCI-60 one-dose screen, 48 h (100 = growth as untreated, 0 = no growth, -100 = all killed). The following applies: 10 µM unless noted.
As to `c1ccc2c(c1)oc1cc3c(cc12)nnc1cccn13`, the growth is 108%.

On to `CC(=O)CS(C)(=O)=O`, for which the growth is 109%.

As to `CC(C)N1CCN(c2ccncc2S(=O)(=O)N2CCN(C)CC2)CC1`, the growth was 94.3%.

Turning to `O=C(Oc1ccc([N+](=O)[O-])cc1)c1ccc(CBr)cc1`, the growth is 84.9%.

Consider `COc1cc(C2C(C#N)=C(N)OC3=C2C(=O)c2ccccc2C3=O)cc(OC)c1OC` (stereo not given), for which the growth was 42.4%.

For `O=C1NC(=O)C(CC(=O)n2c(-c3ccccc3)nc3ccccc32)C(=O)N1`, the growth is 98.3%.

Consider `NC(=S)Nc1ccc2c(c1)Cc1ccccc1-2`, for which the growth was 69.4%.

Turning to `CN1CCN(Cc2ccc(NC(=O)c3cncc(C#Cc4c(N)ncc5c(F)cccc45)c3)cc2C(F)(F)F)CC1`, the growth is -82% (active).

For `COc1cc(Nc2nc(N[C@H]3CCCC[C@@H]3N)nc3cc[nH]c(=O)c23)cc(OC)c1`, the growth is -24.5% (active).

As to `Nc1cc2c(cc1N)-c1cc(N)c(N)cc1C2`, the growth was 105%.

For the compound `Cc1ccc(Nc2cc(N)nc(N)n2)cc1Cl`, the growth was 77.8%.

As to `CCOC(=O)CNC(=O)CCCCSc1ncnc2nc[nH]c12`, the growth is 95.4%.

Consider `COc1cc(/C=C/C(=O)/C=C(O)/C=C/c2ccc(OC(=O)C34CC5CC(CC(C5)C3)C4)c(OC)c2)ccc1OC(=O)C12CC3CC(CC(C3)C1)C2`, for which the growth was 108%.

As to `N#Cc1c(-c2cccc(F)c2)cc(-c2cccnc2)[nH]c1=O`, the growth is 106%.

Regarding `CCO/C=N/C1=C(C#N)C(c2ccc(F)cc2)c2sc3c(F)cccc3c2O1` (stereo not given), the growth was 27.2%.
